Experimental data taken from PubChem BioAssay (NCI).
About 79,000 compounds went through this panel and 15% of them were active in at least one assay; those are over-represented in the sample as a whole. Calls of active or inactive are those of the source. No stated cut-off is given here; in the data, active means growth inhibition above about 70%; inactive means the rest.

Key:
[1] = NCI Yeast Anticancer Drug Screen. Data for the rad50 strain (AID 155);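 further: 0% = growth of vehicle-only cultures of the same strain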; details: S. cerevisiae rad50 strain growth inhibition; at 50.0 µM; hits give high values
Procedure, shortened: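 A DNA repair-deficient yeast mutant serves as the test organism; compound-induced growth inhibition is calculated against vehicle-treated cells.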

[2] = NCI Yeast Anticancer Drug Screen. Data for the mec2-1 strain (AID 157); details: S. cerevisiae mec2-1 strain, at 50.0 µM, hits give high values
Procedure, shortened: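 Yeast mec2-1 mutant treated with compound. Readout: growth inhibition vs vehicle controls.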

[3] = NCI Yeast Anticancer Drug Screen. Data for the sgs1 mgt1 strain (AID 161);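 further: 0% = growth of cultures given vehicle only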; details: S. cerevisiae sgs1 mgt1 strain, at 50.0 µM, hits give high values
Procedure, shortened: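 Read-out: growth inhibition vs vehicle controls. Cells: mutant yeast strain deficient in DNA damage repair.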

[4] = NCI Yeast Anticancer Drug Screen. Data for the cln2 rad14 strain (AID 165);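 further: 0% = growth equal to vehicle treated cultures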; details: S. cerevisiae cln2 rad14 strain, at 50.0 µM, hits give high values
Procedure, shortened: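 cln2 rad14 yeast strain; compound exposure; growth inhibition read vs vehicle controls.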

[5] = NCI Yeast Anticancer Drug Screen. Data for the bub3 strain (AID 167); details: S. cerevisiae bub3 mutant strain, at 50.0 µM, hits give high values
Procedure, shortened: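 Inhibition values come from growth of compound-treated mutant yeast normalised to vehicle-treated controls.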

[6] = NCI Yeast Anticancer Drug Screen. Data for the mlh1 rad18 strain (AID 175); details: S. cerevisiae mlh1 rad18 strain growth inhibition; at 50.0 µM; hits give high values
Procedure, shortened: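 Yeast w/ defined DNA-repair lesions; compound exposure; growth vs vehicle controls → % inhibition.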

Measured: growth inhibition

O=C(Nc1ccc(S(=O)(=O)NC2CCCCC2)cc1)OC1CCCCCC1
inactive: [1] 2.6% | [2] -1.25% | [3] 7.75% | [4] 4.35% | [5] -1.95% | [6] -0.85%

Nc1ncnc2c1ccn2Cc1c(F)cccc1Cl
inactive: [1] -0.8% | [2] -7.3% | [3] -10.9% | [4] -1.2% | [5] 6.05% | [6] -13.6%

Cc1cc(O)c(C)c(C)c1C
inactive: [1] -1.05% | [2] -6.55% | [3] 4.5% | [4] 2.1% | [5] -9.85% | [6] 12.1%

CC(=O)N(c1ccc(F)c(F)c1)c1ccc(F)c(F)c1
inactive: [1] -18.3% | [2] -5.55% | [3] -0.9% | [4] 1.5% | [5] 19.6% | [6] 14.2%

O=C1CSC(c2ccc([N+](=O)[O-])cc2)N1c1nc(-c2ccc3c(c2)CCCC3)cs1 (stereo not given)
inactive: [1] 32.1% | [2] 2.85% | [3] 21.1% | [4] 9.3% | [5] 1% | [6] 31.5%

CCCCNC(=O)c1cccc(OC)c1OC
inactive: [1] 2.25% | [2] -1.55% | [3] 4.3% | [4] 2.35% | [5] -5.65% | [6] 3.45%

C[N+]1=C2[B-](C(C)(C)C)=[N+](C(C)(C)C)[B-]2(C(C)(C)C)[N+](C)=C2[B-](C(C)(C)C)=[N+](C(C)(C)C)[B-]21C(C)(C)C (stereo not given)
inactive: [1] 2.65% | [2] 0% | [3] 9.35% | [4] -8.35% | [5] -4.1% | [6] -9.85%

CC(=O)c1c(C)n(-c2ccccc2)c2c1nnc1ccccc12
inactive: [1] 3.3% | [2] 3.65% | [3] 22.2% | [4] -8.65% | [5] -5.65% | [6] 4.15%

O=C(CBr)c1cc(-c2ccc(Cl)cc2)nc2c(-c3ccccc3)cccc12
inactive: [1] 14.2% | [2] 1.2% | [3] 27.6% | [4] 48.9% | [5] 2.15% | [6] 14.4%

O=C(O)c1cc2cc(Br)ccc2c(Br)c1O
inactive: [1] -3.75% | [2] -25.7% | [3] -8% | [4] -71.3% | [5] -24.2% | [6] -3.85%

CC(=O)/C=C/C1=C(C)CCCC1(C)C (tested in a mixture with another compound)
inactive: [1] 19.7% | [2] 1% | [3] 9.2% | [4] -3.25% | [5] 24.3% | [6] 5.7%

COC(=O)C1=CON2C3CC4CC(C3)CC(C4)C12C (stereo not given)
inactive: [1] -2% | [2] -30.6% | [3] -8.95% | [4] -14.2% | [5] -18.4% | [6] -5.9%

Cc1cc[n+]2c(c1)-c1cc(C)cc[n+]1CC2
inactive: [1] 26.7% | [2] 1.15% | [3] 14.3% | [4] -10.8% | [5] 0.6% | [6] 6.3%

N#CCCN(CCC#N)CCN(CCN(CCC#N)CCC#N)CCN(CCC#N)CCC#N
inactive: [1] -8.1% | [2] -0.25% | [3] -6.4% | [4] 2.1% | [5] -15.2% | [6] -10.8%

CCC1SCC(=O)N1c1nncs1 (stereo not given)
inactive: [1] 4.75% | [2] 18.9% | [3] 4.55% | [4] -8.6% | [5] 2.75% | [6] 2.95%

BrC1=C(c2ccccc2)SC(Br)=C(c2ccccc2)S1
inactive: [1] 1.55% | [2] 4.45% | [3] 1.2% | [4] 21.7% | [5] 5.45% | [6] 3.75%

OCc1ccc2ccccc2n1
inactive: [1] 24% | [2] -1.2% | [3] 21.6% | [4] -1.55% | [5] 12.7% | [6] 31.1%

CCOC(=O)c1cc(-c2ccccc2)c(-c2ccccc2)c(-c2ccccc2)c1-c1ccccc1
inactive: [1] 28.4% | [2] 9.15% | [3] 19.6% | [4] 18.3% | [5] 2.75% | [6] 14.6%

Cc1nc2ccccc2n1C(=O)c1c(F)c(F)c(F)c(F)c1F
inactive: [1] -35.9% | [2] -17.6% | [3] -28.6% | [4] -18.7% | [5] -9.8% | [6] -18.9%

Cc1cc(O)cc(O)c1C(=O)O[C@]1(C)C(=O)C=C2C=C(/C=C/C(=O)O)OC=C2C1=O
inactive: [1] -2.6% | [2] -16.9% | [3] -9.95% | [4] 9.6% | [5] -13.5% | [6] -3.9%

Cc1ccsc1/C=N/Nc1cnccn1
inactive: [1] 11.1% | [2] 2.6% | [3] 17.3% | [4] 6.15% | [5] 0.4% | [6] 19.9%

COc1cc2c(cc1OC)C1CCc3ccccc3CN1CC2 (stereo not given)
inactive: [1] 0.7% | [2] -25.5% | [3] -6.85% | [4] 8.95% | [5] -15.8% | [6] 3.15%

COc1cc(C(=O)O)c(I)c(OC)c1OC
inactive: [1] -10.9% | [2] -5.85% | [3] -6.25% | [4] -4.85% | [5] 3.6% | [6] -9.65%

CCOC(=O)N1C2c3ccccc3C3C(C21)N3C(=O)OCC (stereo not given)
inactive: [1] -0.3% | [2] -12.3% | [3] 0.3% | [4] 1.95% | [5] 3.9% | [6] -11.4%

C=C(C)[C@@H]1CC[C@]2(C)CC[C@]3(C)[C@H](CC[C@@H]4[C@@]5(C)CC[C@H](O)C(C)(C)[C@@H]5CC[C@]43C)[C@@H]12
inactive: [1] -2.75% | [2] -4.95% | [3] -11.3% | [4] -10.4% | [5] -6.05% | [6] -11.3%

C=CCOc1cc2c(cc1C(C)c1ccc(OCC)cc1)OCO2 (stereo not given)
inactive: [1] 51.6% | [2] 14.8% | [3] -14.6% | [4] -19.4% | [5] -10.8% | [6] -32.3%

CCc1n[nH]c(=O)n1N1C(=O)CCC1=O
inactive: [1] 4.25% | [2] 18.4% | [3] -11.7% | [4] 5.4% | [5] -23.8% | [6] 23.2%

C=C1C(=O)O[C@@H]2[C@@H]3[C@@H](C)C(=O)C=C[C@]3(C)CC[C@@H]12
inactive: [1] -15.9% | [2] -49.1% | [3] -11.2% | [4] 7.05% | [5] -35.6% | [6] -14.9%

CC/C(Cl)=N\OC(=O)Nc1ccc(C#N)cc1
inactive: [1] -44.8% | [2] 4.9% | [3] -19.4% | [4] 13.8% | [5] 46.3% | [6] -10.4%

CCCCS(=O)(=O)CCC(N)P(=O)(O)O (stereo not given)
inactive: [1] -26.9% | [2] -77.8% | [3] -43.2% | [4] -33.8% | [5] -6.15% | [6] -36.9%

CN(c1c(Cl)cccc1Cl)S(=O)(=O)c1ccccc1[N+](=O)[O-]
inactive: [1] -38.5% | [2] -49.5% | [3] -15.5% | [4] 20% | [5] -1.1% | [6] -4.5%

O=c1ccc2cc(Br)ccc2o1
inactive: [1] 6.65% | [2] 16.7% | [3] 16.6% | [4] -16.4% | [5] 10.7% | [6] 4.35%

CCCCCCCCCCCCOC1C(COCCN2CCCCC2)OC2OC(C)(C)OC21 (stereo not given)
active: [1] 92.6% | [2] 93.4% | [3] 89.7% | [4] 90% | [5] 88% | [6] 90.2%

Cc1cn(C2CC(O)C(O)C(C)O2)c(=O)[nH]c1=O (stereo not given)
inactive: [1] 22.2% | [2] 6.15% | [3] 24.6% | [4] 5.8% | [5] 12.2% | [6] 25.4%

CC1(C)NC(c2ccccc2)c2ccsc2-n2cccc21 (stereo not given)
inactive: [1] -27.7% | [2] -29.7% | [3] -15.7% | [4] 18.9% | [5] -9.85% | [6] -8.6%

CC(C)(C)c1cc2ccc(C(N)=O)cc2c(=O)[nH]1
inactive: [1] -23.7% | [2] -29.8% | [3] -1.65% | [4] 1.2% | [5] -8.8% | [6] -4.95%

CCCCCC1NC(C)(C)CO1 (stereo not given)
inactive: [1] 1.25% | [2] -2.95% | [3] -0.85% | [4] 1.95% | [5] 9.65% | [6] 10.7%

CCC(C)N1C(=O)c2ccccc2C1=O (stereo not given)
inactive: [1] 33% | [2] -13.6% | [3] 17.1% | [4] -13.6% | [5] 11.3% | [6] 27.1%

CC1Cc2c(cc(N)nc2Br)NC1=O (stereo not given)
inactive: [1] -10.6% | [2] -6.05% | [3] 6.95% | [4] 19.2% | [5] 3.35% | [6] 10.1%

NNC(=O)C(=O)N/N=C1/CCCC1C(=O)CCC(=O)Nc1ccc(Cl)cc1 (stereo not given)
inactive: [1] -4% | [2] -14.2% | [3] 0% | [4] -0.2% | [5] 0.3% | [6] -6.9%
